Measured values published in ChEMBL document CHEMBL1157539, “Thousands of chemical starting points for antimalarial lead identification” (Nature, 2010).

These compounds were tested on Plasmodium falciparum (assay: GSK_TCMDC: Inhibition of Plasmodium falciparum 3D7 in whole red blood cells, using parasite LDH activity as an index of growth. Test compounds present at 2uM).
Assay type: functional
O=c1cc(NCCCNC(c2ccccc2)c2ccc(Cl)c(Cl)c2)[nH]c2ccccc12 (stereo not drawn) showed an Inhibition of 89%. For CC(C)c1ccc2[nH]c(C(=O)NC3CCC(N4CCCc5ccc(C#N)cc5C4)CC3)cc2c1 (stereo not drawn), the Inhibition was 91%. Work on Br.CCCCCCCCc1c(C)nc(C)c(Br)c1O yielded an Inhibition of 96%. With CCOc1cc(C(=O)NCCN(C(C)C)C(C)C)ccc1-c1nc2cc(Cl)ccc2[nH]1 the Inhibition was 100%. For O=C(Cn1c(CCc2cccc(F)c2F)nc(=O)c2ccccc21)N(CCCN1CCCCC1)Cc1ccc(-c2ccc(C(F)(F)F)cc2)cc1.O=C(O)C(O)C(O)C(=O)O, the Inhibition was 100%. CC(C)[C@H](NC(=O)c1c(CN2CCC(N3CCCCC3)CC2)c(-c2ccccc2)nc2cc(O)ccc12)c1ccccc1 showed an Inhibition of 100%. CN(C)Cc1ccc2cc(NC(=O)c3ccc(-c4ccc(Cl)cc4)cc3)ccc2c1 was tested, and the Inhibition was 92%. Work on Cc1onc(-c2c(F)cccc2Cl)c1C(=O)Nc1ccccc1I yielded an Inhibition of 99%. CCOc1ccc(C(C)NC(=O)c2ccc(OC)c(Br)c2)cc1OCC (stereo not drawn) was tested, and the Inhibition was 100%. Cc1ccnc(NC(=O)c2cc(-c3cccc([N+](=O)[O-])c3)nc3onc(C)c23)c1 gave an Inhibition of 91%. In the case of Cl.NC[C@H](CC1CCCCC1)NC(=O)c1ccc(-c2ccnc3[nH]ccc23)s1, the Inhibition is reported as 98%. In the case of FC(F)(F)c1cccc(-c2cc(NCCCn3ccnc3)nc(-c3ccncc3)n2)c1, the Inhibition is reported as 100%. COc1cccc(C2=CC(c3ccccc3)n3ncc(C(=O)Nc4ccc(Cl)cc4)c3N2)c1 (stereo not drawn) showed an Inhibition of 88%. With CCN1CCN(C(=O)NC(C(=O)N(C)Cc2ccc(-c3ccc(C(F)(F)F)cc3)cc2)c2cccs2)C(=O)C1=O (stereo not drawn) the Inhibition was 99%. For O=C(NCCCN1CCC(N2CCCCC2)CC1)c1ccc2nc(N3CCCCC3)sc2c1, the Inhibition was 89%. In the case of COc1ccc(-c2nonc2NC(=O)c2cccc(Cl)c2)cc1OC, the Inhibition is reported as 98%. Work on COc1ccc(CN2CCC2=O)c(OC)c1 yielded an Inhibition of 98%. CC1CC(NCCCNc2cc(=O)c3ccccc3[nH]2)c2c1cc(Cl)c(Cl)c2Cl (stereo not drawn) showed an Inhibition of 98%. N=C(/N=C(/NCCCCCCN/C(=N/C(=N)NCc1ccc(Cl)c(Cl)c1)N1CCCCC1)N1CCCCC1)NCc1ccc(Cl)c(Cl)c1 showed an Inhibition of 100%. CCN(CCCN1CCCCC1)c1cc(C)nc(Nc2ccc(C)cc2C)n1.O=C(O)C(F)(F)F showed an Inhibition of 91%. For Cl.c1ccc2c(NCCCCCCCCCNc3ccnc4ccccc34)ccnc2c1, the Inhibition was 100%. In the case of CN(C)c1ccc(-c2csc(C(=O)NC3CCCCN(Cc4ccc(C(C)(C)C)cc4)C3)c2)cc1.O=C(O)C(F)(F)F (stereo not drawn), the Inhibition is reported as 84%. In the case of CCCCCCCc1ccc(-c2c(C)[nH]c(C)c(Cl)c2=O)cn1, the Inhibition is reported as 99%. Work on CCc1ccc(-n2c(=O)c3cccnc3n2CC(=O)NC2CCCC2)cc1 yielded an Inhibition of 98%. In the case of Clc1ccc2c(N3CCCNCC3)ccnc2c1, the Inhibition is reported as 100%. In the case of CN1CCN(Cc2c(O)ccc3c(=O)c(Oc4ccc(C(C)(C)C)cc4)c(C(F)(F)F)oc23)CC1, the Inhibition is reported as 99%. Work on CCOc1ccc2c(=NN=Cc3cccc(OC)c3OC)cc(C)[nH]c2c1 yielded an Inhibition of 100%. COc1ccccc1C1CC(c2ccc(C)cc2)=NN1C(=O)c1ccccc1 (stereo not drawn) was tested, and the Inhibition was 98%. CCCC(CNCc1cccc(SC(F)(F)F)c1)CNc1cc(=O)c2ccccc2[nH]1 (stereo not drawn) gave an Inhibition of 100%. O=C(C=Cc1ccc(-c2nc3ccccc3[nH]2)cc1)NC1CCN(Cc2ccccc2)CC1 gave an Inhibition of 99%. COc1cc(C(=O)NCCCN2CCN(c3cc(Cl)ccc3OC)CC2)ccc1-c1nc2cc(Cl)c(Cl)cc2[nH]1 was tested, and the Inhibition was 100%. CN(Cc1ccccc1)C1CCN(c2cc(NC(=O)c3cccc(F)c3)ccn2)CC1.O=C(O)C(F)(F)F was tested, and the Inhibition was 93%. Work on CNC(=O)c1cc(S(=O)(=O)Nc2ccc(OC)cc2)cs1 yielded an Inhibition of 95%. Work on Nc1nc(N)c2c(n1)CCC(c1ccccc1)C2 (stereo not drawn) yielded an Inhibition of 93%. Fc1ccc2[nH]c(-c3ccc(-c4ccc(CNCCN5CCNCC5)cc4)cc3)nc2c1.O=C(O)C(F)(F)F was tested, and the Inhibition was 96%. CCNc1cc(C(=O)N[C@@H](Cc2cc(F)cc(F)c2)[C@H](O)CNCc2cccc(C(F)(F)F)c2)cc(N2CCCCS2(=O)=O)c1.Cl gave an Inhibition of 99%. CC12CCC(CN(CC(O)Cn3c4ccccc4c4cc(I)ccc43)C1)C2(C)C.Cl (stereo not drawn) gave an Inhibition of 94%. For CCCCNCc1ccc(-c2nc(CN(C(=O)Nc3cc([N+](=O)[O-])ccc3F)C3Cc4ccccc4C3)cs2)cc1.O=C(O)C(F)(F)F, the Inhibition was 87%. For CCOC(=O)c1c(NC(=O)c2ccccc2)sc2c(O)c(CN(CC)CC)ccc12.Cl, the Inhibition was 100%.

What follows are compounds tested on Plasmodium falciparum (assay: GSK_TCMDC: Inhibition of Plasmodium falciparum Dd2 in whole red blood cells, using parasite LDH activity as an index of growth. Test compounds present at 2uM).
Assay type: functional
Work on O=c1cc(NCCCNC(c2ccccc2)c2ccc(Cl)c(Cl)c2)[nH]c2ccccc12 (stereo not drawn) yielded an Inhibition of 94%. Compound CC(C)c1ccc2[nH]c(C(=O)NC3CCC(N4CCCc5ccc(C#N)cc5C4)CC3)cc2c1 (stereo not drawn) has an Inhibition of 27%. Br.CCCCCCCCc1c(C)nc(C)c(Br)c1O gave an Inhibition of 92%. Compound CCOc1cc(C(=O)NCCN(C(C)C)C(C)C)ccc1-c1nc2cc(Cl)ccc2[nH]1 has an Inhibition of 90%. O=C(Cn1c(CCc2cccc(F)c2F)nc(=O)c2ccccc21)N(CCCN1CCCCC1)Cc1ccc(-c2ccc(C(F)(F)F)cc2)cc1.O=C(O)C(O)C(O)C(=O)O gave an Inhibition of 94%. CC(C)[C@H](NC(=O)c1c(CN2CCC(N3CCCCC3)CC2)c(-c2ccccc2)nc2cc(O)ccc12)c1ccccc1 showed an Inhibition of 73%. Compound CN(C)Cc1ccc2cc(NC(=O)c3ccc(-c4ccc(Cl)cc4)cc3)ccc2c1 has an Inhibition of 22%. Cc1onc(-c2c(F)cccc2Cl)c1C(=O)Nc1ccccc1I gave an Inhibition of 52%. Work on CCOc1ccc(C(C)NC(=O)c2ccc(OC)c(Br)c2)cc1OCC (stereo not drawn) yielded an Inhibition of 100%. In the case of Cc1ccnc(NC(=O)c2cc(-c3cccc([N+](=O)[O-])c3)nc3onc(C)c23)c1, the Inhibition is reported as 44%. With Cl.NC[C@H](CC1CCCCC1)NC(=O)c1ccc(-c2ccnc3[nH]ccc23)s1 the Inhibition was 4%. In the case of FC(F)(F)c1cccc(-c2cc(NCCCn3ccnc3)nc(-c3ccncc3)n2)c1, the Inhibition is reported as 100%. COc1cccc(C2=CC(c3ccccc3)n3ncc(C(=O)Nc4ccc(Cl)cc4)c3N2)c1 (stereo not drawn) gave an Inhibition of 28%. Work on CCN1CCN(C(=O)NC(C(=O)N(C)Cc2ccc(-c3ccc(C(F)(F)F)cc3)cc2)c2cccs2)C(=O)C1=O (stereo not drawn) yielded an Inhibition of 95%. With O=C(NCCCN1CCC(N2CCCCC2)CC1)c1ccc2nc(N3CCCCC3)sc2c1 the Inhibition was 20%. COc1ccc(-c2nonc2NC(=O)c2cccc(Cl)c2)cc1OC gave an Inhibition of 63%. Work on COc1ccc(CN2CCC2=O)c(OC)c1 yielded an Inhibition of 96%. Work on CC1CC(NCCCNc2cc(=O)c3ccccc3[nH]2)c2c1cc(Cl)c(Cl)c2Cl (stereo not drawn) yielded an Inhibition of 70%. In the case of N=C(/N=C(/NCCCCCCN/C(=N/C(=N)NCc1ccc(Cl)c(Cl)c1)N1CCCCC1)N1CCCCC1)NCc1ccc(Cl)c(Cl)c1, the Inhibition is reported as 99%. CCN(CCCN1CCCCC1)c1cc(C)nc(Nc2ccc(C)cc2C)n1.O=C(O)C(F)(F)F showed an Inhibition of 35%. With Cl.c1ccc2c(NCCCCCCCCCNc3ccnc4ccccc34)ccnc2c1 the Inhibition was 100%. Compound CN(C)c1ccc(-c2csc(C(=O)NC3CCCCN(Cc4ccc(C(C)(C)C)cc4)C3)c2)cc1.O=C(O)C(F)(F)F (stereo not drawn) has an Inhibition of 55%. For CCCCCCCc1ccc(-c2c(C)[nH]c(C)c(Cl)c2=O)cn1, the Inhibition was 96%. CCc1ccc(-n2c(=O)c3cccnc3n2CC(=O)NC2CCCC2)cc1 gave an Inhibition of 27%. Work on Clc1ccc2c(N3CCCNCC3)ccnc2c1 yielded an Inhibition of 99%. CN1CCN(Cc2c(O)ccc3c(=O)c(Oc4ccc(C(C)(C)C)cc4)c(C(F)(F)F)oc23)CC1 gave an Inhibition of 88%. CCOc1ccc2c(=NN=Cc3cccc(OC)c3OC)cc(C)[nH]c2c1 was tested, and the Inhibition was 85%. Compound COc1ccccc1C1CC(c2ccc(C)cc2)=NN1C(=O)c1ccccc1 (stereo not drawn) has an Inhibition of 45%. Compound CCCC(CNCc1cccc(SC(F)(F)F)c1)CNc1cc(=O)c2ccccc2[nH]1 (stereo not drawn) has an Inhibition of 87%. Work on O=C(C=Cc1ccc(-c2nc3ccccc3[nH]2)cc1)NC1CCN(Cc2ccccc2)CC1 yielded an Inhibition of 88%. COc1cc(C(=O)NCCCN2CCN(c3cc(Cl)ccc3OC)CC2)ccc1-c1nc2cc(Cl)c(Cl)cc2[nH]1 gave an Inhibition of 99%. Compound CN(Cc1ccccc1)C1CCN(c2cc(NC(=O)c3cccc(F)c3)ccn2)CC1.O=C(O)C(F)(F)F has an Inhibition of 3%. Compound CNC(=O)c1cc(S(=O)(=O)Nc2ccc(OC)cc2)cs1 has an Inhibition of 48%. In the case of Nc1nc(N)c2c(n1)CCC(c1ccccc1)C2 (stereo not drawn), the Inhibition is reported as 0%. Work on Fc1ccc2[nH]c(-c3ccc(-c4ccc(CNCCN5CCNCC5)cc4)cc3)nc2c1.O=C(O)C(F)(F)F yielded an Inhibition of 70%. CCNc1cc(C(=O)N[C@@H](Cc2cc(F)cc(F)c2)[C@H](O)CNCc2cccc(C(F)(F)F)c2)cc(N2CCCCS2(=O)=O)c1.Cl showed an Inhibition of 80%. In the case of CC12CCC(CN(CC(O)Cn3c4ccccc4c4cc(I)ccc43)C1)C2(C)C.Cl (stereo not drawn), the Inhibition is reported as 82%. CCCCNCc1ccc(-c2nc(CN(C(=O)Nc3cc([N+](=O)[O-])ccc3F)C3Cc4ccccc4C3)cs2)cc1.O=C(O)C(F)(F)F showed an Inhibition of 13%. CCOC(=O)c1c(NC(=O)c2ccccc2)sc2c(O)c(CN(CC)CC)ccc12.Cl was tested, and the Inhibition was 100%.
